Assay outcomes from PubChem BioAssay.
An excerpt weighted towards active compounds, which were near 4.7% of everything screened.
TWEAK-Fn14 inh: inhibitors of TWEAK-Fn14 interaction signaling. TWEAK-stimulated Fn14 reporter cells, luciferase luminescence, 8 h. inhibition, % at 10 µM. 360,000 tested, 2% active. AID 1159606; in the data active = inhibition above about 50%
HSF-1 act: increases HSF-1 driven luciferase reporter signal; 300,000 tested, 1.7% active; AID 504408; activation, % at 9 µM; NIH3T3-HGL HSF-1 luciferase reporter, MG132, 8 h; 100% = twice DMSO control signal;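 active = mean replicate activation of at least 50% with a set share of replicates each reaching 50%; inconclusive = only one of those two conditions met; inactive = mean below 50% and too few replicates reaching it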;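 also: 0% = median of the neutral control wells and 100% = twice that signal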
EBV LMP1 NFkB: Epstein-Barr LMP1 NF-kappaB reporter inhibition. inhibition, % at 12.5 µM. AID 504558. 350,000 tested, 0.69% active. LMP1-induced NF-kappaB luciferase reporter cells, luminescence; in the data active = inhibition above about 41%; inconclusive = no clear call, values can overlap the other calls;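 also: 0% = neutral control wells and 100% = reference inhibitor control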
HSP90 refold inh: blocks HSP90-mediated luciferase refolding in reticulocyte lysate; inhibition, % at 5.6 µM; Rabbit reticulocyte lysate, luciferase refolding luminescence, 3 h; AID 1789; 290,000 tested, 0.91% active;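 active = inhibition above the screen-wide mean plus 3 SD, computed separately per campaign, cut at about 16% in these data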;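 also: 0% = DMSO wells and 100% = 60 µM geldanamycin wells; inhibitors lower the luminescence because luciferase stays unfolded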
HSF1 inh: HSF1 inhibition; NIH3T3-HGL HSE-luciferase, MG132-induced, luminescence 8 h; hits give low values; activity change, negative = inhibition, % at 7.5 µM (by protocol); 300,000 tested, 0.77% active; AID 2098;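 active = more than half of replicate wells show activity change below -50%, luminescence cut by over half; inconclusive = some wells, but at most half, below -50%; inactive = no replicate well below -50%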;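 also: luciferase reports HSF-1 transcriptional activity via heat shock element; 0% = median of DMSO wells and -100% = zero luminescence signal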
TROY signal inh: TROY signaling inhibition; 360,000 tested, 0.98% active; inhibition, % at 10 µM; Q293 LMP1-TROYcd NF-kB luciferase reporter, 4 h;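 active = compounds whose plate-normalised and pattern-corrected inhibition of the luciferase reporter signal at the single screening dose is 50% or more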
* hit, by the source's call; ? = inconclusive; / = no result given.

SMILES	TWEAK-Fn14 inh	HSF-1 act	EBV LMP1 NFkB	HSP90 refold inh	HSF1 inh	TROY signal inh
CCOC(=O)N1CCC(NC(=O)c2ccc3c(c2)N(C)C(=O)/C(=C/c2cccc(OC)c2)S3)CC1	75*	37	4	0	18	61*
O=C1C(=O)c2ccccc2C(O)=C1c1ccccc1F	4	-9	3	1	-2	-2
COc1cccc(/C=C(/C#N)c2nc3ccccc3[nH]2)c1OC(C)C(=O)O (stereo not given)	-17	10	-12	-2	7	-14
COc1ccc(OC)c(NC(=O)C2(C)CCN2C(=O)CCC2CCCC2)c1 (stereo not given)	-4	/	/	/	/	-4
O=C(NNc1nc2ccccc2s1)Nc1ccccc1	27	-55	-25	6	-47	46
COc1ccc(CC(=O)O/N=C(\N)c2ccccn2)cc1	9	34	-8	-2	5	-18
COc1ccc(CN(C)C(=O)[C@H]2O[C@@H](n3cnc4c(N)ncnc43)[C@H](O)[C@@H]2O)cc1OC	3	/	/	/	/	7
CCOC(=O)c1ccc(-n2c(CN3CCC(C(N)=O)CC3)nc3ccc([N+](=O)[O-])cc3c2=O)cc1	15	-7	-8	1	5	55*
O=C(CCCNC(=O)/C(=C\c1ccccc1F)NC(=O)c1ccccc1)OCc1ccccc1	-12	-65	6	-1	-56*	-7
COc1ccc(-c2cc(-c3ccccc3)no2)cc1	69*	6	-22	/	-4	18
O=C(Nc1ccc(Br)cc1Cl)c1ccc2c(=O)n3c(nc2c1)CCC3	-14	55*	-25	/	31	-36
Cc1ccc(Cl)cc1-c1cc(C(=O)N2CCc3ccccc3C2)[nH]n1	6	/	/	/	/	-10
CN1OC[C@@H]2CN(S(=O)(=O)c3cccc4ccccc34)[C@H](c3ccc(-c4cccnc4)cc3)C[C@@H]21	-3	/	-9	/	/	8
Cn1c(C(=O)OCC(=O)NCc2cccs2)cc2sccc21	0	-11	2	-1	-3	-32
Cc1ccc(NC(=O)c2cc3cccc([N+](=O)[O-])c3[nH]2)cc1	-5	164*	-41	5	88	-16
COc1cc(Cl)c(S(=O)(=O)NCc2cccnc2)cc1Cl	84*	10	4	2	-5	54*
COc1ccc(C(=O)NCC(=O)Nc2ccccc2)cc1OC	59*	-6	-1	-6	-4	/
O=C(NC(=S)N1CC=CCC1)c1ccccc1	-2	/	2	/	/	-14
Nc1c(C(=O)Nc2ccccc2Cl)nnn1-c1ccc2c(c1)OCCO2	-9	58*	-29	-2	36	-29
C/C(=N\NC(=O)c1cc2ccccc2cc1O)c1ccc(C)o1	27	25	-6	0	45	12
O=C1C2CC=CCC2C(=O)N1c1ccc(NCCc2ccccc2)c([N+](=O)[O-])c1 (stereo not given)	-17	70*	-7	-1	35	-49
CC(C)C[C@H]1CN(CCCC[C@@H]2CNC(=O)C(=O)N2Cc2ccccc2)C(=O)C(=O)N1CCC1CCCCC1	7	/	/	/	/	-1
O=C(O)c1ccc(N/N=C/c2ccncc2)cc1	35	7	3	6	5	1
COc1cc(/C=C/C(=O)c2ccc([N+](=O)[O-])o2)ccc1O	97*	27	-21	/	24	52*
O=C(Nc1ncccc1O)c1ccc(Oc2ccccc2)cc1	-10	88*	1	13	47	-19
SMILES	TWEAK-Fn14 inh	HSF-1 act	EBV LMP1 NFkB	HSP90 refold inh	HSF1 inh	TROY signal inh
Cc1ccc(S(=O)(=O)NNC(=O)c2sc3nc(C)cc(C)c3c2-n2cccc2)cc1	4	73*	0	2	30	18
O=C(COC(=O)CCC(=O)c1ccc(F)cc1)Nc1cccc(S(=O)(=O)N2CCOCC2)c1	-16	-13	-24	-2	-10	6
CC(=O)C1=CCC(c2cccc3ccccc23)N(S(=O)(=O)c2ccc(C)cc2)C1 (stereo not given)	6	/	/	/	/	-7
CCOC(=O)c1ccc(NC(=S)N2CCCC(C(=O)N3CCCC3)C2)cc1 (stereo not given)	15	-34	-4	-5	-17	-24
O=C(Nc1ccc(Cl)cc1)Nc1nnc(CSCc2ccccc2)s1	25	-25	21	2	-13	-7
Cc1cn([C@H]2C[C@H](O)[C@@H](/C=C/C(=O)NCCC(C)C)O2)c(=O)[nH]c1=O	9	/	/	/	/	11
CC(C)(C)NC(=O)NC(=O)COc1ccc(Br)cc1Br	32	74*	-28	6	46	28
